Bioassay records: PubChem, National Center for Advancing Translational Sciences (NCATS)
TDP1 block: TDP1 (human) enzyme inhibition. AID 485290. Potency, µM (top dose mostly 130 µM), for the others: at the highest dose activity change, negative = inhibition, usual class: inhibitors. 350,000 compounds, 0.28% hits. recombinant TDP1, AlphaScreen DNA substrate cleavage. Q9NUW8; further: potency means the concentration at half of the fitted maximal effect; nearly all actives have a fitted effect of over 40% in size
Target sequence (Q9NUW8 whole entry, looked up): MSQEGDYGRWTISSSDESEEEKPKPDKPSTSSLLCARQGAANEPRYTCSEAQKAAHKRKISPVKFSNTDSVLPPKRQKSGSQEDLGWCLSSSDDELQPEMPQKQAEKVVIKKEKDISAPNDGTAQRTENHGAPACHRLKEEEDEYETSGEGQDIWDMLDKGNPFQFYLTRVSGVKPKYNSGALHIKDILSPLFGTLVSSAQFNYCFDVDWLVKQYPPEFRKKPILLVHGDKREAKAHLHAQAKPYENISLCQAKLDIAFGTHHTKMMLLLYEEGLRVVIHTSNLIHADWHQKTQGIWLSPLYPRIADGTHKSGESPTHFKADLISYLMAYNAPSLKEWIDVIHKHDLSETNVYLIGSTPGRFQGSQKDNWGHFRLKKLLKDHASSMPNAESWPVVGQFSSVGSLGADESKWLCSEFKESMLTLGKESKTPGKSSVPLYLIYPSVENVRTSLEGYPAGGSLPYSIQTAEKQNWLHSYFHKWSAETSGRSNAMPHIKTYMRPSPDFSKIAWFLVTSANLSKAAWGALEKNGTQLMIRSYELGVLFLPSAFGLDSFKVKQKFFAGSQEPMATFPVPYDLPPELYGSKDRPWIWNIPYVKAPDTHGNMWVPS
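AlphaScreen read-out: signal falls as enzyme removes the 3' tyrosine-FITC from a 5'-biotinylated DNA oligo (15 nM, 5 min, RT). Enzyme was E. coli-made recombinant Tdp1 at 1 nM, exposed to compound for 15 min beforehand; beads 10 ug/ml, 10 min.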
IL1B secr inh: inhibitors of inflammasome signaling (IL-1 beta secretion); THP-1 LPS/ATP IL-1B secretion, AlphaLISA, 16 h; stronger effect = lower value; activity change, % at 57.5 µM; 360,000 compounds, 4.7% hits; in the data active means activity change below about -50%; inconclusive means mostly about -30% to -49%
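Secreted IL-1B measured by AlphaLISA bead assay after 16 h compound exposure of THP-1 cells; compounds (final up to 57.5 uM) added 1 h before LPS (250 ng/mL) and ATP (1.25 mM) stimulation; lower signal means less secretion.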
Six1-Eya2 inh: inhibitors of human Six1/Eya2 interaction | AID 651725 | 360,000 compounds, 0.56% hits | activity change, % (concentration not given with the values) | Q15475+O00167 | AlphaScreen GST-Six1/His-Eya2 binding, biochemical; stronger effect = lower value; in the data active means activity change below about -65%; inconclusive means mostly about -30% to -63%
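AlphaScreen with GST-Six1 and His-Eya2 (5X mix: 250 nM and 500 nM), glutathione donor and nickel acceptor beads; buffer 50 mM Tris pH 8.0, 300 mM NaCl, 1 mM TCEP; 1 h at 37 C in the dark.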
CtBP-E1A blk: CtBP/E1A binding inhibition | AlphaScreen GST-E1A/His-CtBP binding, 1536-well; stronger effect = lower value | activity change, % (test concentration not listed) | 340,000 compounds, 0.49% hits | AID 651724; in the data active means activity change below about -65%; inconclusive means mostly about -30% to -63%
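Homogeneous bead-based format: GST-tagged E1A captured on glutathione donor beads, His-tagged CtBP on nickel acceptor beads; compounds precede bead addition by 2 h at 37 °C.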
TDP1 cell noCPT: qHTS for Inhibitors of human tyrosyl-DNA phosphodiesterase 1 (TDP1): qHTS in cells in absence of CPT | 420,000 compounds, 15% hits | DT40 Tdp1-/- hTDP1 cells, no CPT, ATP luminescence, 48 h | Potency, µM (top dose mostly 46.2 µM), for the others: at the highest dose activity change, negative = growth inhibition, most hits filed as inhibitors; further: potency means the concentration at half of the fitted maximal effect; nearly all actives have a fitted effect of over 55% in size
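No-CPT arm: Tdp1-/-;hTDP1 DT40 cells (400/well) plus compounds, incubated ≥48 hr at 37 °C. Readout CellTiter-Glo luminescence.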
DT40 TDP1 CPT: DT40-hTDP1 cell growth loss with CPT. Potency, µM (top dose mostly 46.2 µM), without a hit: at the top dose activity change, negative = growth inhibition, actives largely listed as inhibitors. AID 686979. 420,000 compounds, 12% hits. chicken DT40 Tdp1-/-;hTDP1 cells + 20 nM CPT, ATP luminescence, 48 h; further: potency means the concentration at half of the fitted maximal effect; nearly all actives have a fitted effect of over 55% in size
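Chicken DT40 Tdp1-/- cells complemented with human TDP1, 400 cells/well, exposed to compounds plus 20 nM camptothecin for at least 48 h at 37 C; viability read as ATP content by CellTiter-Glo luminescence.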
* = called active by the depositor; i = inactive; ? = inconclusive; . = no result shown. The list is not random: actives were taken first. Their share in the collection is about 18%. Unless noted, the call rests on the fitted dose curve; in most records, active means well fitted curve in the direction sought with a large enough effect; inconclusive means small, poorly fitted or top-dose-only effect, or another doubt; inactive means no such curve, though single readings can be large; an effect the other way counts as inactive or inconclusive. On the % scale 0 is the no-effect control and ±100 the full control effect.

SMILES	TDP1 block	IL1B secr inh	Six1-Eya2 inh	CtBP-E1A blk	TDP1 cell noCPT	DT40 TDP1 CPT
Cc1ccc(CN2CCN(Cc3ccccn3)CC2CCO)cc1 (stereo not given)	-1%	16	-4	2	-16%	-20%
CC(=O)c1ccc(NC(=O)Nc2ccc(S(=O)(=O)N3CCCC3)cc2)cc1	5%	-108*	-3	-16	15µM*	?
Cc1cc(=O)n2c3ccccc3n(CC(O)CN3CCN(Cc4ccccc4)CC3)c2c1C#N (stereo not given)	.	-18	0	.	12µM*	12µM*
COc1ccc(C(=O)COC(=O)CCCC(=O)Nc2ccc(C(C)=O)cc2)cc1	.	.	.	.	-23%	2%
CCn1cc(C(=O)O)c(=O)c2cnc(N3CCN(C(=S)NC(=O)c4ccc(Br)cc4)CC3)nc21	-2%	?	-2	-1	0%	2%
N#C/C(=C/c1ccc(O)c([N+](=O)[O-])c1)C(=O)Nc1ccccc1	0%	-2	?	-27	6.5µM*	4.1µM*
CCc1cccc(NC(=O)Cn2c3[n+](c4ccc(C(F)(F)F)cc42)CCCCC3)c1	6%	-68*	5	-6	16µM*	?
Cc1ccccc1Nc1c(-c2ccccn2)nc2c(C)cccn12	12%	-12	-29	?	?	?
Brc1ccc(C2=CC(c3cccs3)n3ncnc3N2)cc1 (stereo not given)	6%	-19	-22	-16	7.3µM*	?
CCOC(=O)N1CCC(NC(=O)c2cc3c(C)nc4ccccc4c3o2)CC1	6%	-1	?	?	21µM*	9.2µM*
O=c1[nH]c(=O)n([C@H]2C[C@H](O)[C@@H](CO)O2)cc1F	5%	41	-1	0	0.037µM*	3.3µM*
Cc1c(C(=O)N2CCOCC2)c(S(=O)(=O)Nc2ccc(C(C)C)cc2)c(C)n1C	5%	42	3	2	?	13µM*
CCOC(=O)c1[nH]c(C)c(CCC(=O)O)c1C	11%	49	-5	-3	5%	17%
CNC(=O)C1CCN(Cc2cc3ccccc3n2Cc2cccc(C)c2)CC1	6%	.	.	.	16µM*	18µM*
Cc1ccc2oc(-c3ccc(C)c(NC(=O)c4ccc(C(C)(C)C)cc4)c3)nc2c1	2%	.	.	.	.	.
N/C(=N\OC(=O)Nc1ccccc1)c1cccc(C(F)(F)F)c1	3%	-5	-6	.	-12%	-3%
CCC1=NN(C(=O)Cc2ccc([N+](=O)[O-])cc2)C(O)(C(F)(F)F)C1 (stereo not given)	1%	0	0	0	?	-6%
c1ccc2c(c1)ncn2CCC1CCCCC1	2%	-1	4	7	21µM*	26µM*
COc1ccc(-c2noc(N3CCC(C(=O)Nc4cc(OC)ccc4OC)CC3)n2)cc1	.	-20	-3	-14	21µM*	21µM*
COC(=O)c1cccc(NC(=O)Nc2ccc(Cl)c(Cl)c2)c1	2%	-85*	8	24	?	18µM*
Cc1c(C(=O)Nc2ccc(Nc3ccccc3)cc2)cccc1[N+](=O)[O-]	9%	?	-1	.	8.2µM*	9.2µM*
O=C(CSc1ccc2nnc(-c3ccccn3)n2n1)Nc1ccccc1	2%	i	?	-11	-25%	-6%
Cc1nc(C)c(C(=O)N/N=C/c2cc(Br)ccc2O)s1	.	119	?	-84*	3.7µM*	4.6µM*
COc1ccccc1NS(=O)(=O)c1ccc2oc(SCc3ccc(C#N)cc3)nc2c1	3%	-7	0	-9	18µM*	12µM*
CN1CCN(C(=O)c2ccc3c(c2)N(Cc2c(F)cccc2Cl)C(=O)c2ccccc2S3)CC1	5%	.	.	.	23µM*	?
SMILES	TDP1 block	IL1B secr inh	Six1-Eya2 inh	CtBP-E1A blk	TDP1 cell noCPT	DT40 TDP1 CPT
COc1ccc(-c2cc([C@H]3[C@@H]4C=CCC[C@@]4(C)C(=O)N3Cc3ccccc3)ccc2F)cc1OC	5%	-20	-22	-17	?	26µM*
Cc1ccc(S(=O)(=O)Nc2ccc3c(c2)CC(=O)N([C@H](C)CO)C[C@H](C)[C@H](CN(C)Cc2ccc4c(c2)OCO4)O3)cc1	2%	50	-10	-9	18µM*	21µM*
COc1cc(Cl)ccc1OC1(C)CCN(Cc2cccn2-c2nccs2)C1 (stereo not given)	.	-19	-27	-20	21µM*	12µM*
CCN(c1ccccc1)S(=O)(=O)c1cccc(C(=O)N2CCN(S(=O)(=O)c3ccccc3)CC2)c1	0%	-3	2	2	?	?
CCC(C)N(C(=O)COC(=O)c1cn(CC)c2nc(C)ccc2c1=O)C1CCS(=O)(=O)C1 (stereo not given)	5%	-15	0	0	-2%	0%
CN(CC(=O)Nc1ccc(Cl)c(C(F)(F)F)c1)C(=O)COc1cccc2cccnc12	.	-7	13	-22	?	?
CCOc1ccc(NC(=O)C(=O)N/N=C\c2ccc(CNS(=O)(=O)c3ccccc3)o2)cc1	0%	80	-1	-14	21µM*	?
Cn1cc(CN2CCC(Oc3ccc(C(=O)N4CCCC4)cc3)CC2)cn1	1%	-1	0	1	-10%	-15%
COc1ccc2c(c1)Cc1sc(NC(=O)c3ccccc3)nc1-2	8%	-4	-18	-29	?	?
COc1cc(C2c3cc4c(cc3OC(NNC(N)=S)C2C)OCO4)cc(OC)c1OC (stereo not given)	.	?	-15	-5	0.92µM*	1.3µM*
CCOC(=O)C1=C(C)OC(N)=C(C#N)C1c1ccsc1 (stereo not given)	0%	9	2	0	-5%	-7%
O=C(Nc1cc(Cl)ccc1Cl)C1CCCO1 (stereo not given)	.	0	-1	10	-16%	-5%
COc1ccc(CCN(C)C(=O)COc2ccc(C(=O)c3ccccc3)cc2)cc1OC	.	-1	-1	5	?	?
COc1cccc(CNC(=O)c2cc(C3CC3)nc3c2cnn3C(C)C)c1	-3%	-53*	-3	0	?	?
COc1ccc(NS(=O)(=O)c2cccc(C(=O)NCC3(N4CCCCC4)CCCCC3)c2)cc1	1%	-5	-6	2	-26%	?
CC1CCCC(NC(=O)CCCn2ncn3c(cc4occc43)c2=O)C1C (stereo not given)	2%	45	0	0	0%	-4%
S=C(Nc1cccnc1)N1CCc2ccccc21	.	18	3	-13	9%	2%
COC(=O)c1ccc(-n2nnnc2SCC(=O)Nc2ccccc2C(=O)OC)cc1	6%	19	4	-4	?	?
COC(=O)c1ccccc1NC(=O)c1ncoc1-c1ccco1	6%	.	.	.	?	13µM*
CCc1cccc(NS(=O)(=O)c2ccc3c(c2)N(CC(=O)OC)C(=O)CS3)c1	3%	.	.	.	?	18µM*
COc1cccc(/C=C/C(=O)OCC(=O)c2ccc[nH]2)c1	.	-19	-20	-25	-21%	-7%
